Results published in PubChem BioAssay (Tox21).
Several values for one entry are separate records, joined by “and”; a condition that tells them apart may be missing. Equal entries are not always repeated. Results filed as inconclusive are left out. Some structures have more than one record in an assay (separate samples or runs), and their calls can disagree. Activity calls are given as the source filed them. Unless noted, calls come from the whole dose curve; as a rule, active = well fitted curve in the direction sought with a large enough effect in the repeat runs; inconclusive = weak or mixed curves; inactive = no such curve, though single readings can be large; an effect the other way counts as inactive or inconclusive.

Legend:
[1] = qHTS assay for small molecule agonists of the p53 signaling pathway (AID 651631; calls by dose curve; note: nearly all actives have a fitted effect of over 15% in size; note: potency is the fitted concentration of half-maximal effect)
In short: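 HCT-116 cells carrying a beta-lactamase reporter under p53 response elements were dosed with compound for 16 h at 37 °C. LiveBLAzer B/G FRET substrate was then added for 2 h at room temperature, and fluorescence intensity was read to detect pathway agonism.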

[2] = qHTS assay for small molecules that induce genotoxicity in human embryonic kidney cells expressing luciferase-tagged ATAD5 (AID 651632); note: nearly all actives have a fitted effect of over 15% in size; note: potency is the fitted concentration of half-maximal effect
In short: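 Concentration-response screen for ATAD5 upregulation in HEK293T luciferase reporter cells; 16 hr treatment at 37C, then luminescence after 30 min with Amplite at room temperature.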

[3] = qHTS assay for small molecule agonists of the p53 signaling pathway - cell viability (AID 651633; calls by dose curve; note: nearly all actives have a fitted effect of over 30% in size; note: potency is the fitted concentration of half-maximal effect;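 for activity change, negative = cytotoxicity: p53RE-bla HCT reporter cells with a stable beta-lactamase p53 reporter; series mostly up to about 83 µM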)
In short: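 p53RE-bla cells, seeded at 4,000 per well and rested 5 h at 37 C/5% CO2, received compounds in DMSO for 16 h at 37 C. CellTiter-Glo was then added, and luminescence was read after 30 min at room temperature to gauge cytotoxicity.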

[4] = qHTS assay for small molecules that induce genotoxicity in human embryonic kidney cells expressing luciferase-tagged ATAD5 - cell viability (AID 651634; calls by dose curve; note: nearly all actives have a fitted effect of over 25% in size; note: potency is the fitted concentration of half-maximal effect)
In short: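 15.5 hr compound or vehicle exposure of HEK293T cells expressing luciferase-tagged ATAD5 at 37C; live-cell protease activity is read by fluorescence after 30 min of CellTiter-Fluor.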

[5] = qHTS assay for small molecule disruptors of the mitochondrial membrane potential - cell viability (AID 720634; calls by dose curve;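 note: human HepG2 liver cancer cells; series mostly up to about 83 µM; nearly all actives have a fitted effect of over 20% in size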)
In short: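 In this qHTS format, HepG2 cells plated overnight were pinned with compound, incubated 1 hr, and assayed for ATP luminescence with CellTiter-Glo after m-MPI dye addition.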

[6] = qHTS assay for small molecule disruptors of the mitochondrial membrane potential (AID 720635); note: potency is the fitted concentration of half-maximal effect
In short: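 HepG2 cells (2,000/well) attached overnight at 37C, then took compound for 1 hr at 37C, 5% CO2. Mito-MPS dye was added for 30 min; fluorescence was read at 490/535 nm (monomers) and 540/590 nm (aggregates).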

[7] = qHTS assay to test for compound auto fluorescence at 590 nm (red) in HepG2 cells (AID 720674)
In short: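 Rose Bengal sodium served as the red fluorophore standard. HepG2 monolayers (overnight attachment, MEM with 10% FBS) were exposed to test compounds for 1 hr at 37 C and read at Ex 540/Em 590 nm.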

[8] = qHTS assay to test for compound auto fluorescence at 535 nm (green) in HepG2 cells (AID 720675)
[9] = qHTS assay to test for compound auto fluorescence at 460 nm (blue) in HEK293 cells (AID 720678)
In short: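 HEK293 cells (2,000 per well, medium with 10% dialyzed FBS) attached for 4-5 hr at 37C, then received compound and stood overnight at 37C, 5% CO2. Blue fluorescence was read at Ex/Em 405/460 nm and expressed relative to triamterene.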

[10] = qHTS assay to test for compound auto fluorescence at 590 nm (red) in HEK293 cells (AID 720679)
In short: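 HEK293 cells (2,000/well, medium with 10% dialyzed FBS) attached for 4-5 hr at 37C, received 23 nL compound and were incubated overnight at 37C, 5% CO2. Red fluorescence was then read at 540/590nm Ex/Em, referenced to Rose Bengal sodium.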

[11] = qHTS assay to test for compound auto fluorescence at 535 nm (green) in HEK293 cells (AID 720680)
[12] = qHTS assay to test for compound auto fluorescence at 460 nm (blue) in HEK293 cell free culture (AID 720681)
In short: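 Test compounds were pinned into cell-free culture medium (DMEM with 10% FBS) and fluorescence was read directly at Ex/Em 405/460 nm. Signals were expressed as fluorescence equivalents of triamterene, with DMSO vehicle as control.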

[13] = qHTS assay to test for compound auto fluorescence at 590 nm (red) in HEK293 cell free culture (AID 720683)
In short: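 Tox21 10K library compounds were pinned into cell-free DMEM with 10% FBS and fluorescence was read at excitation 540 nm. Activity is expressed as Rose Bengal sodium equivalency.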

[14] = qHTS assay to test for compound auto fluorescence at 590 nm (red) in HepG2 cell free culture (AID 720684)
In short: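 Readout: intrinsic compound fluorescence at 590 nm emission after 540 nm excitation, scaled to Rose Bengal sodium. Matrix was cell-free MEM with 10% FBS; DMSO vehicle wells served as control.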

[15] = qHTS assay to test for compound auto fluorescence at 460 nm (blue) in HepG2 cell free culture (AID 720685)
In short: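 Cell-free plates of MEM plus 10% FBS received 23 nL compound or DMSO vehicle; blue-channel (405/460 nm) intensity scored against triamterene as reference fluorophore.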

[16] = qHTS assay to test for compound auto fluorescence at 535 nm (green) in HepG2 cell free culture (AID 720686)
[17] = qHTS assay to test for compound auto fluorescence at 460 nm (blue) in HepG2 cells (AID 720687)
In short: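 Cells (2,000/well in MEM with 10% FBS) attached overnight at 37 C, then were exposed to compound or DMSO for 1 hr at 37 C, 5% CO2. Fluorescence read at Ex/Em 405/460 nm, expressed as triamterene-equivalent signal.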

[18] = molecular target: Glucocorticoid receptor (Homo sapiens) (UniProt P04150); test: qHTS assay to identify small molecule agonists of the glucocorticoid receptor (GR) signaling pathway (AID 720691; active = well fitted activation curve with a large enough effect in the signal ratio in the repeat runs, not every such curve was filed as active; the % refers to the signal ratio)
Glucocorticoid receptor (Homo sapiens), sequence (P04150 whole entry, looked up): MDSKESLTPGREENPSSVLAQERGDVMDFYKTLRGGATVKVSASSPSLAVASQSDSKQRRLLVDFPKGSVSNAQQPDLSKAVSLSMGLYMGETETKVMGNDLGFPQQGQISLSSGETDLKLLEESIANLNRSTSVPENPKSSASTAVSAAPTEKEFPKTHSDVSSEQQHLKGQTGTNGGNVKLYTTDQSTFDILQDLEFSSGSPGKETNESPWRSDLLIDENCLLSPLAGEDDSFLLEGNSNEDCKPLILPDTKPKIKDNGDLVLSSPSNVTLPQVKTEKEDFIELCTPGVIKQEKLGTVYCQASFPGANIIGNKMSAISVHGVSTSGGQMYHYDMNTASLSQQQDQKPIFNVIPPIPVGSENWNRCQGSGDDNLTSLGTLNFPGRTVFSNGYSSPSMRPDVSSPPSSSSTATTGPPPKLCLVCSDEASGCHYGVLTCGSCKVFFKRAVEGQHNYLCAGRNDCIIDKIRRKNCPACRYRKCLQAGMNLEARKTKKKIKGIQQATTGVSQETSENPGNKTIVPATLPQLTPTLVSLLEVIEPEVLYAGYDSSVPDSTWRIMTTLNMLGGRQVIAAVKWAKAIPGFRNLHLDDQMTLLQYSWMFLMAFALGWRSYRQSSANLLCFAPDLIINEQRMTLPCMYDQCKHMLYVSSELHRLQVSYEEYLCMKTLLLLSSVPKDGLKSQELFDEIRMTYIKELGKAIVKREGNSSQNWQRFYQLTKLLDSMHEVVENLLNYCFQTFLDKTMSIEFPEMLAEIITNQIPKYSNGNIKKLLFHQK
In short: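 Measures GR pathway activation through a GRE-beta-lactamase reporter stably integrated in HeLa cells, with 18 h compound treatment at 37 C and fluorescence detection using a FRET substrate.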

[19] = qHTS assay to test for compound auto fluorescence at 535 nm (green) in HEK293 cell free culture (AID 720682)
In short: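 Green-label autofluorescence (485 nm excitation, 535 nm emission) measured on compound added to cell-free culture medium (DMEM, 10% FBS). Output is expressed relative to fluorescein.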

[20] = molecular target: Glucocorticoid receptor (Homo sapiens) (UniProt P04150); test: qHTS assay to identify small molecule antagonists of the glucocorticoid receptor (GR) signaling pathway (AID 720692; active = well fitted inhibition curve with a large enough effect in the signal ratio in the repeat runs, not every such curve was filed as active; the % refers to the signal ratio)
In short: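 Tox21 10K library screened in concentration-response for blockade of dexamethasone (5 nM final)-induced GRE-bla reporter activity in HeLa cells; 18 h treatment, fluorescence read.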
% is set by controls: 0 for no effect and ±100 for the full control effect.

CCCC1CCCC(=O)O1 (stereo not given)
inactive: Potency [1] | Potency [2] | Potency [3] | Potency [4] | Potency [5] | Potency [6] | outcome [7] | outcome [8] | Potency [9] | outcome [10] | outcome [11] | Potency [12] | outcome [13] | outcome [14] | outcome [15] | outcome [16] | outcome [17] | Potency [18]

CCCCCCCCCC(C)C=O (stereo not given)
inactive: Potency [1] | Potency [2] | Potency [3] | Potency [4] | Potency [5] | outcome [7] | outcome [8] | Potency [9] | outcome [10] | outcome [11] | Potency [12] | outcome [19] | outcome [13] | outcome [14] | outcome [15] | outcome [16] | outcome [17] | Potency [18]

Cc1ccc(S(=O)(=O)NC(=O)NC2CCCC2)cc1
inactive: Potency [1] | Potency [2] | Potency [3] | Potency [4] | Potency [5] | Potency [6] | outcome [7] | outcome [8] | Potency [9] | outcome [10] | outcome [11] | Potency [12] | outcome [19] | outcome [13] | outcome [14] | outcome [15] | outcome [16] | outcome [17] | Potency [18]

CC1=CC(=C(c2ccc(N)cc2)c2ccc(N)cc2)C=CC1=N
inactive: activation [1] -1.72% [at 8.3 µM] | Potency [2] | Potency [3] | activity, negative = cytotoxicity [4] -19.8% [at 8.08 µM] | activity change, negative = cytotoxicity [5] -6.69% [at 8.08 µM] | outcome [7] | outcome [8] | Potency [9] | outcome [10] | outcome [11] | Potency [12] | outcome [19] | outcome [13] | outcome [14] | outcome [15] | outcome [16] | outcome [17] | activation [18] -0.66% [at 6.9 µM]
active: Potency [4] 11.9 µM | Potency [6] 221 nM and 55 nM

CC(C)C[C@H](NC(=O)[C@H](Cc1ccccc1)NC(=O)c1cnccn1)B(O)O
active: Potency [1] 15 nM and 9.4 nM | Potency [2] 21.1 nM and 18.8 nM | Potency [3] 376 nM and 211 nM | Potency [4] 376 nM and 94.4 nM
inactive: Potency [5] | Potency [6] | outcome [7] | outcome [8] | Potency [9] | outcome [10] | outcome [11] | Potency [12] | outcome [19] | outcome [13] | outcome [14] | outcome [15] | outcome [16] | outcome [17] | Potency [18]

C/C(=C\C(C)CC(C)CC(C)C)C1CC(=O)OC1=O (stereo not given)
inactive: Potency [1] | Potency [2] | Potency [3] | Potency [4] | Potency [5] | Potency [6] | outcome [8] | Potency [9] | outcome [10] | outcome [11] | Potency [12] | outcome [19] | outcome [13] | outcome [15] | outcome [16] | outcome [17] | Potency [18]

CC(C)(C)N
inactive: Potency [1] | Potency [2] | Potency [3] | Potency [4] | Potency [5] | Potency [6] | outcome [8] | Potency [9] | outcome [10] | outcome [11] | Potency [12] | outcome [19] | outcome [13] | outcome [14] | outcome [15] | outcome [16] | outcome [17] | Potency [18] | Potency [20]
